These results are taken from PubChem BioAssay AID504834 (National Center for Advancing Translational Sciences (NCATS), 2011).

Hit rate of the full screen: of about 320,000 compounds, about 22,000 (6.9%) were called active. Roughly 27% stayed inconclusive and do not appear here. What follows is part of a selection rich in actives, with near analogues and random picks from the rest. A number with no mark means an inactive call. The call rests on the fitted dose curve; in most records, active means well fitted inhibition curve with a large enough effect; inconclusive means small, poorly fitted or top-dose-only effect, or another doubt; inactive means no such curve, though single readings can be large or run the other way.
On the % scale 0 is the no-effect control and ±100 the full control effect; potency means the concentration at half of the fitted maximal effect.

The test is described as follows: Primary qHTS for delayed death inhibitors of the malarial parasite plastid, 96 hour incubation. As to conditions: P. falciparum luciferase reporter growth; series mostly up to 28.7 µM; activity change, negative = inhibition: at the top concentration. In outline: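 Delayed-death screen, second-generation endpoint: infected erythrocytes, 2% hematocrit, 0.05% parasitemia final; 96 hours at 37 C, 5% CO2; luciferase detection reagent; luminescence decrease equals reduced growth.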
(qHTS replaces the single test concentration by a dilution series.)
`COc1ccc(-c2noc(C(C)NS(=O)(=O)c3ccc(NC(C)=O)cc3)n2)cc1` (stereo not drawn): the “activity change, negative = inhibition” value is -5.21%.

As to `Nc1ccn(CC(=O)N2CCN(c3ccccn3)CC2)c(=O)n1`, the “activity change, negative = inhibition” value is 64.8%.

As for `Cc1cc(C)cc(N(CC(=O)NC2CCCC2)C(=O)CCC(=O)Nc2nccs2)c1`, the “activity change, negative = inhibition” value was 22.4%.

Take `CC(=O)Nc1ccc(C(=O)CSc2nc3ccc(C)cc3[nH]2)cc1`: the “activity change, negative = inhibition” value is 64.2%.

`Cc1cc(C)c2c(=O)[nH]c(SCC(=O)Nc3ccc(Br)cc3)nc2n1`: the “activity change, negative = inhibition” value was -7.23%.

Regarding `COc1ccc(OCc2cc(C(=O)N3CCCC3)no2)c2ccccc12`, the “activity change, negative = inhibition” value is -11.2%.

For `Cc1ccc(OCC(=O)Nc2nnc(-c3ccco3)s2)cc1`, the “activity change, negative = inhibition” value is 12.4%.

With `Cc1cc(C(=O)OCC(=O)N2c3ccccc3NC(=O)C2(C)C)c(C)n1-c1ccccc1`, the “activity change, negative = inhibition” value is 0%.

For `C[C@H](NC(=O)c1ccccc1)C(=O)OCC(=O)c1c[nH]c2ccccc12`, the “activity change, negative = inhibition” value was 22.5%.

On to `Cc1ccnc(NC(=O)CCNS(=O)(=O)c2ccc(C)c(C)c2)c1`, for which the “activity change, negative = inhibition” value was 253%.

Take `Cc1cccc(NC(=O)CN2CCN(C(=O)C3CCN(C(=O)/C=C/c4ccccc4)CC3)CC2)c1C`: the “activity change, negative = inhibition” value is 0.105%.

Turning to `COC(=O)COc1ccc(S(=O)(=O)N2CCOCC2)cc1`, the “activity change, negative = inhibition” value was 9.23%.

In the case of `Nc1c(N(CCCO)C(=O)C2CCCC2)c(=O)[nH]c(=O)n1Cc1ccccc1`, the “activity change, negative = inhibition” value is 30.7%.

Consider `CCOC(=O)c1c(NC(=O)CSc2nnc(Cc3csc(N)n3)n2C)sc(C)c1C`, for which the “activity change, negative = inhibition” value is 18.3%.

On to `CC(NS(=O)(=O)c1ccc(Cl)cc1)C(=O)Nc1ccc2c(c1)OCCO2` (stereo not drawn), for which the “activity change, negative = inhibition” value is 30.4%.

Turning to `S=C(NNC(=S)NC1CC2C=CC1C2)NC1CC2C=CC1C2` (stereo not drawn), the Potency was 9.28 µM (active).

Regarding `COC(=O)c1ccc(NC(=O)c2cc3c(CO)cnc(C)c3oc2=Nc2cccc(C(N)=O)c2)cc1`, the “activity change, negative = inhibition” value was 1.25%.

With `COc1ccc(-n2nc3c(c2NC(=O)Cc2cccc(C)c2)CS(=O)C3)cc1` (stereo not drawn), the “activity change, negative = inhibition” value was -26.6%.

For the compound `Cc1ccc(-n2cnc3ncnc(-c4ccccc4)c32)cc1`, the “activity change, negative = inhibition” value is 35%.

Turning to `O=C(c1cccs1)N1CCN(C(=O)N2CCOCC2)CC1`, the “activity change, negative = inhibition” value is -9.34%.

Regarding `COC(=O)c1c(NC(=O)CN2CCN(S(=O)(=O)c3ccccc3[N+](=O)[O-])CC2)sc2c1CCC(C)C2` (stereo not drawn), the Potency is 9.28 µM (active).

Turning to `O=C(N/C(=C\c1ccc([N+](=O)[O-])cc1)C(=O)N1CCCCC1)c1ccco1`, the “activity change, negative = inhibition” value was 147%.

Take `O=C(CCN1CCN(C/C=C/c2ccccc2)CC1)Nc1ccccc1Cl`: the “activity change, negative = inhibition” value is -27.3%.

On to `COc1ccc(/C(C)=N\NC(=O)c2ccc(-c3ccccc3)cc2)c(F)c1`, for which the Potency was 10.4 µM (active).

As to `O=C(CCNC(=O)c1ccccc1)Nc1nc2ccccc2s1`, the “activity change, negative = inhibition” value is 80.1%.

As for `CC(=O)Nc1ccc(NC(=O)C2CCCN(S(=O)(=O)c3ccc(Cl)cc3)C2)cc1` (stereo not drawn), the “activity change, negative = inhibition” value was -29.5%.

Take `COCCNC(=O)C(OC(=O)c1cccs1)c1ccc(F)cc1` (stereo not drawn): the Potency was 13.1 µM (active).

Turning to `O=C(O)COCC(=O)NCc1csc2ccc(Cl)cc12`, the “activity change, negative = inhibition” value is 5.36%.

`CCC(C)Sc1nc(C)nc2c1c(=O)n(C)c(=O)n2C` (stereo not drawn): the Potency is 10.4 µM (active).

In the case of `CCOC(=O)c1nnn2c1nc(N1CCN(c3ccccc3)CC1)c1ccccc12`, the Potency was 2.62 µM (active).

For the compound `Cn1c(N)c(C(=O)COC(=O)C23CC4CC(CC(C4)C2)C3)c(=O)n(C)c1=O`, the Potency was 14.7 µM (active).

As for `Cc1ccc2c(c1)N(CC(=O)N1CCC(O)CC1)C(=O)CO2`, the “activity change, negative = inhibition” value was 20.6%.

Consider `COc1ccc(C(=O)NCC2CCCN2S(=O)(=O)c2cccs2)cc1OC` (stereo not drawn), for which the “activity change, negative = inhibition” value was -4.53%.

Take `CC1CCc2c(sc3nc4n(c(=O)c23)CCS4)C1` (stereo not drawn): the “activity change, negative = inhibition” value is -29.8%.

`CC(=O)c1ccc(S(=O)(=O)Nc2ccc(C(=O)NCC(c3ccccc3)N(C)C)cc2)cc1` (stereo not drawn): the “activity change, negative = inhibition” value is -1.6%.

As to `COc1ccccc1/C=C/C=N/NC(=O)CN1CCN(Cc2ccccc2)CC1`, the “activity change, negative = inhibition” value was -12.1%.

`CCOC(=O)C1CCc2nc3ccccc3c(=O)n21` (stereo not drawn): the “activity change, negative = inhibition” value is 18.4%.

As for `CC(=O)N(Cc1cc(=O)[nH]c2ccccc12)c1ccc(C)cc1C`, the “activity change, negative = inhibition” value was -0.0262%.

As for `CC(=O)NC1CCN(CC(=O)Nc2nccs2)CC1`, the “activity change, negative = inhibition” value is -1.24%.

`C[C@@]12C(=O)N(c3cccc(Br)c3)C(=O)N1[C@H](c1ccc(Cl)cc1)[C@@H]1C(=O)N(C3CCCCC3)C(=O)[C@@H]12`: the Potency is 16.5 µM (active).

For the compound `Cc1noc(C)c1CSCC(=O)Nc1ccc(Br)cc1Cl`, the “activity change, negative = inhibition” value is 0.407%.

As for `Cc1nonc1C(=O)N/N=C/c1ccc(O)cc1`, the Potency is 0.262 µM (active).

As to `COc1cc2ccccc2cc1C(=O)Nc1ccc(S(=O)(=O)Nc2cc(C)on2)cc1`, the “activity change, negative = inhibition” value is 64.4%.

With `O=C(NCCC1CCCCN1S(=O)(=O)c1ccc(F)cc1)C(=O)NC1CC1` (stereo not drawn), the “activity change, negative = inhibition” value is -4.85%.

With `Cc1cccn2c(CNCC(C)Oc3cccnc3)c(C(=O)N3CCOCC3)nc12` (stereo not drawn), the “activity change, negative = inhibition” value was 2.34%.

For `CC(C)Oc1ccc(S(=O)(=O)N2CCOCC2)cc1NC(=O)C1CCCC1`, the Potency is 11.7 µM (active).

As for `COc1cccc(CC(=O)Nc2nc(-c3ccc(OC)c(OC)c3)cs2)c1`, the “activity change, negative = inhibition” value was -22.7%.

Take `Cc1c(-c2nn(C)c(=O)c3ccccc23)oc2ccc(F)cc2c1=O`: the Potency was 4.15 µM (active).

Regarding `CC(Oc1ccccc1[N+](=O)[O-])C(=O)N/N=C/c1ccoc1` (stereo not drawn), the “activity change, negative = inhibition” value was 39.7%.

In the case of `Cc1ccc(-c2csc(NNC(=O)c3ccccc3)n2)cc1`, the Potency was 3.7 µM (active).

On to `COC(=O)C1=C(C)NC(=O)CC1c1ccccc1OC` (stereo not drawn), for which the “activity change, negative = inhibition” value was -10.8%.

Take `Cc1cnc(NC(=O)CSc2nnc(C)s2)s1`: the “activity change, negative = inhibition” value was -15.1%.

As for `CCc1cccc(C)c1NC(=O)COC(=O)CNC(=O)c1cccs1`, the “activity change, negative = inhibition” value is 34.6%.
